Experimental data as given in ChEMBL document CHEMBL5724796, “Tm Shift (DSF) assay results for EUbOPEN Chemogenomics Library” (2024).
Several values for one entry are separate records, joined by “and”; a condition that tells them apart may be missing. Equal values may be shown once. Non-standard residues stand in square brackets, D forms with d. Residues, ends and D or L forms follow the SMILES beside them. *: point of attachment. Benzoyl(4-OPh) = O=C(c1ccc(Oc2ccccc2)cc1)*; Lys(Et2) = CCN(CC)CCCC[C@H](N)C(=O)O; d(aIle) = CC[C@H](C)[C@@H](N)C(=O)O; Gly(cPent) = N[C@H](C(=O)O)C1CCCC1; NH(propargyl) = C#CCN*

What was measured:
Settings in all cases: Compound concentration 20.0 uM
[1] = target: Tyrosine-protein kinase ABL1 (Homo sapiens) (UniProt P00519)
[2] = target: Bromodomain-containing protein 4 (Homo sapiens) (UniProt O60885)
[3] = target: Cyclin-dependent kinase 2 (Homo sapiens) (UniProt P24941)
[4] = target: Casein kinase I isoform delta (Homo sapiens) (UniProt P48730)
[5] = target: Glycogen synthase kinase-3 beta (Homo sapiens) (UniProt P49841)
[6] = target: Mitogen-activated protein kinase 1 (Homo sapiens) (UniProt P28482)
[7] = target: T1, Aurora kinase A (Homo sapiens) (UniProt O14965)
T1 sequence (whole entry): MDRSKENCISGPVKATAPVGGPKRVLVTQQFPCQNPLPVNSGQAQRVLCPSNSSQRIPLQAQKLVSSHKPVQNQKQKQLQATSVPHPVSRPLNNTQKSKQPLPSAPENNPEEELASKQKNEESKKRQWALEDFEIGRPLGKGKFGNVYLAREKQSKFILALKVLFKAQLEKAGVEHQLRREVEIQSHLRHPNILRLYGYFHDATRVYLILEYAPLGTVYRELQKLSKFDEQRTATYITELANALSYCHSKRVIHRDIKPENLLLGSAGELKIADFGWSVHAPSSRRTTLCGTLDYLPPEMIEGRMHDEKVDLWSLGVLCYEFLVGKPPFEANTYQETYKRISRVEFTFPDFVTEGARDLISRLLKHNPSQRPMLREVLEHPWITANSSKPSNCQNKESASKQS

[8] = target: T2, Transcription intermediary factor 1-alpha (Homo sapiens) (UniProt O15164)
T2 sequence (whole entry): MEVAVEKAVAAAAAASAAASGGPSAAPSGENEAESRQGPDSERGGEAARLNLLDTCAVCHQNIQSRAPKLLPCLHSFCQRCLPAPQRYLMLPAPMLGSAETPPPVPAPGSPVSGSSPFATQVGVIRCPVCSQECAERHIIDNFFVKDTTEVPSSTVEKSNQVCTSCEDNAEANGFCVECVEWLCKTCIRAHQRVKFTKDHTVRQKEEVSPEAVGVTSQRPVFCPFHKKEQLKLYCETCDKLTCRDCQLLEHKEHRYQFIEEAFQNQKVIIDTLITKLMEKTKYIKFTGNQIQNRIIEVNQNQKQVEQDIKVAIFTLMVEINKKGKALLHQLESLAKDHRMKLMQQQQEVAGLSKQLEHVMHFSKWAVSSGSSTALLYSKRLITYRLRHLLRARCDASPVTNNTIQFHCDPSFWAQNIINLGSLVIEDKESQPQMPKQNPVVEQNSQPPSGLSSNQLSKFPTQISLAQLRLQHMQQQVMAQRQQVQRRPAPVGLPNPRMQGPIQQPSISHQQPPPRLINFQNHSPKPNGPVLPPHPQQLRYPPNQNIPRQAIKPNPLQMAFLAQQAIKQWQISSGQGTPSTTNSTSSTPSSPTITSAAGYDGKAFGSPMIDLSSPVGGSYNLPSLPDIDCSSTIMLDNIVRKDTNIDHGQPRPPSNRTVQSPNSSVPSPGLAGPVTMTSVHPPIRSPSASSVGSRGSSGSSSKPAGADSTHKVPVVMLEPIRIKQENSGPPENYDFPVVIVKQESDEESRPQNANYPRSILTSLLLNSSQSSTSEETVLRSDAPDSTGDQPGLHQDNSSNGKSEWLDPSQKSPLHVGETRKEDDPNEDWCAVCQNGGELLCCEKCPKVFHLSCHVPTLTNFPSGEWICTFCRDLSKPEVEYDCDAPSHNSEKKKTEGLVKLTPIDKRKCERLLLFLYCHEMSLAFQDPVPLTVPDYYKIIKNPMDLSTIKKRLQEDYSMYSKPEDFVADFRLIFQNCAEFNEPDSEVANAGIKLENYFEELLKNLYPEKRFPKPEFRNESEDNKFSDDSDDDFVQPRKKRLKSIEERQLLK

Chain of Mitogen-activated protein kinase 1 (Homo sapiens) (P28482 whole entry): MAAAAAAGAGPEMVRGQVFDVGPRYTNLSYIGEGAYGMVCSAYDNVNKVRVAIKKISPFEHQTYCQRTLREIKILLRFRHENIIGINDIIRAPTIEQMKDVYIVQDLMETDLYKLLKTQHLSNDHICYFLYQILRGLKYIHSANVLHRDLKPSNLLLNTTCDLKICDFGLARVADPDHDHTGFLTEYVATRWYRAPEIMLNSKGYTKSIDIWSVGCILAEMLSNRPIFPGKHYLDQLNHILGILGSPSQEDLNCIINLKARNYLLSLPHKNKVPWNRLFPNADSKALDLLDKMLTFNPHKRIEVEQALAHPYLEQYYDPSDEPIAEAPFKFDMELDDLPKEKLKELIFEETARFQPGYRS
Chain of Glycogen synthase kinase-3 beta (Homo sapiens) (P49841 whole entry, looked up): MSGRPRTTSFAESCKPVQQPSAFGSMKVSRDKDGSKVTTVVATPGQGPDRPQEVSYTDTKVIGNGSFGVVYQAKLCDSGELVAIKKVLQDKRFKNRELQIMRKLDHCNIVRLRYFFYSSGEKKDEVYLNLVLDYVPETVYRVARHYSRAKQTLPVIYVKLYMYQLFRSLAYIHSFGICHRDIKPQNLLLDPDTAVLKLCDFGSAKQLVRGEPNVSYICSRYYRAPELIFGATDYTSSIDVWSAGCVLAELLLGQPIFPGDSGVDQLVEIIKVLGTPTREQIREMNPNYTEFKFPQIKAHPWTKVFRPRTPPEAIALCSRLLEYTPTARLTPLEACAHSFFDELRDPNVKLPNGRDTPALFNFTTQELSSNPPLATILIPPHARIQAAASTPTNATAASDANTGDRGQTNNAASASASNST
Chain of Casein kinase I isoform delta (Homo sapiens) (P48730 whole entry, looked up, canonical isoform): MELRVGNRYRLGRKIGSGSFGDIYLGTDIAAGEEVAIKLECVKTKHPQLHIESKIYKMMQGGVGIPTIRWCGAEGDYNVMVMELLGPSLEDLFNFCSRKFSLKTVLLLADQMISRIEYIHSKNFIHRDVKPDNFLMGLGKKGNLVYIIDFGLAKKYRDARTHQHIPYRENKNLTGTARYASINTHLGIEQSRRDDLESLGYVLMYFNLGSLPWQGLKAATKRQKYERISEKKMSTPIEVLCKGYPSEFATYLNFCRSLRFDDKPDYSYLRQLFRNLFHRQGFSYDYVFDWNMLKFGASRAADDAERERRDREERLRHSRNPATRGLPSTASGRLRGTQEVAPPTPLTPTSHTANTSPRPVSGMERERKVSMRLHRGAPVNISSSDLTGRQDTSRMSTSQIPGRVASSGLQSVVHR
Chain of Tyrosine-protein kinase ABL1 (Homo sapiens) (P00519 whole entry): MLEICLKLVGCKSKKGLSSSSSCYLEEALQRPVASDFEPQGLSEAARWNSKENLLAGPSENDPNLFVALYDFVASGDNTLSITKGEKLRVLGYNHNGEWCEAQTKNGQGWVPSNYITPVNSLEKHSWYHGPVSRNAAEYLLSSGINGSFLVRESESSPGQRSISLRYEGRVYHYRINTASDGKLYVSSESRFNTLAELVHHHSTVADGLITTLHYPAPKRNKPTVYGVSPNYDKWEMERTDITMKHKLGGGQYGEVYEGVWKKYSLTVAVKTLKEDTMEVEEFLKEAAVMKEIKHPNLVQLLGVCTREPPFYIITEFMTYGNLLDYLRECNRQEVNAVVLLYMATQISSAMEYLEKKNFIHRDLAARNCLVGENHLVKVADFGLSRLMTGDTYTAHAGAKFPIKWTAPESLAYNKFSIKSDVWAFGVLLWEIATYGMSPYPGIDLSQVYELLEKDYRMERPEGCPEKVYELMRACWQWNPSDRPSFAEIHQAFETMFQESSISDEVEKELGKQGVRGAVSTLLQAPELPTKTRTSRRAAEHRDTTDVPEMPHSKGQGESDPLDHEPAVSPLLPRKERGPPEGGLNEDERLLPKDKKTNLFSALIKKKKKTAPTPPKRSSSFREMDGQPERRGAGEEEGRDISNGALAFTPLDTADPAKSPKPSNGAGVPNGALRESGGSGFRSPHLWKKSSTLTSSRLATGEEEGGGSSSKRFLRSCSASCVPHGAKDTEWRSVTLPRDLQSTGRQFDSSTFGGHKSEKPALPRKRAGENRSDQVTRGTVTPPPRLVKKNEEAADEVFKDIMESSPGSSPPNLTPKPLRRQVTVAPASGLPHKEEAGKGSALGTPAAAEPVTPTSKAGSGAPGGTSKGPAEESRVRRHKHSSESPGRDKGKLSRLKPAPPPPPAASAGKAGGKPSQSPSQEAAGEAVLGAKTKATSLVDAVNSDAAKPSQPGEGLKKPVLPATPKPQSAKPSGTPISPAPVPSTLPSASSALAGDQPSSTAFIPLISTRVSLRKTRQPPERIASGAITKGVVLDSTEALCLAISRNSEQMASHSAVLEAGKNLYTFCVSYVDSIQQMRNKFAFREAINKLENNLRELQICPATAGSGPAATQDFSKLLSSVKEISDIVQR

SMILES | ΔTm [1] | ΔTm [2] | ΔTm [3] | ΔTm [4] | ΔTm [5] | ΔTm [6] | ΔTm [7] | ΔTm [8] | ΔTm ([5]; Protein concentration 2.0 uM)
COc1cc(O)c2c(c1)/C=C\C[C@H](O)[C@H](O)C(=O)/C=C\C[C@H](C)OC2=O | 6.88 °C | -0.9 °C | 0 °C | 0.3 °C | 0 °C | 0 °C | 0 °C | -0.14 °C | –
COc1ccc(N(C(=O)Oc2c(C)cccc2C)c2ccnc(Nc3ccc(N4CCN(C)CC4)cc3)n2)c(OC)c1 | 9.28 °C | -0.9 °C | 0.75 °C | 0.09 °C | 1.59 °C | 0.08 °C | 0.66 °C | -0.91 °C | –
O=C(N1CCCC[C@H]1Cc1ccccc1)n1cc(-c2ccc(-c3ccccc3)cc2)nn1 | 0.09 °C | 5.42 °C | 0.51 °C | -0.09 °C | -2.39 °C | -0.72 °C | -1.72 °C | 1.36 °C | –
O=C1Cc2cc(C(=O)N[C@@H]3C[C@H]4CC[C@@H](C3)N4S(=O)(=O)CC3CCN(CCCC(F)(F)F)CC3)c(Cl)cc2N1 | -0.02 °C | -1.65 °C | 0.34 °C | 0.08 °C | -1.14 °C | -0.31 °C | -0.32 °C | -1.38 °C | –
C[C@]12CC[C@@H]3c4ccc(O)cc4C[C@@H](CCCCCCCCC[S+]([O-])CCCC(F)(F)C(F)(F)F)[C@H]3[C@@H]1CC[C@@H]2O (stereo partly specified) | -4.09 °C | -2.93 °C | 0 °C | -4.77 °C | 0.72 °C | -12 °C | -0.16 °C | – | –
C/C(=N\NC(=O)c1cccc(S(=O)(=O)N2CCOCC2)c1)c1cc(Cl)ccc1O | 0.81 °C | -2.01 °C | 0.83 °C | 0.6 °C | 1.53 °C | 0.14 °C | -0.56 °C | 2.31 °C | –
Nc1cc2c3c(c1)C(c1ccccc1)=N[C@@H](NC(=O)c1cccnc1)C(=O)N3CC2 | 0.6 °C | -0.29 °C | 0.3 °C | -0.17 °C | -0.38 °C | 0.37 °C | -2.21 °C | -0.79 °C | –
C#CCNC(=O)[C@H](CO)NC(=O)[C@H](CCCCN(CC)CC)NC(=O)[C@H](NC(=O)[C@@H](NC(=O)c1ccc(Oc2ccccc2)cc1)C1CCCC1)[C@@H](C)CC ({Benzoyl(4-OPh)}-[Gly(cPent)][d(aIle)][Lys(Et2)]S-{NH(propargyl)}) | 0.66 °C | -3.19 °C | -0.21 °C | 0.55 °C | -0.46 °C | 0.25 °C | 0.59 °C | -3.76 °C | –
C(=C\c1ccccc1)/CN1CCN(CCOC(c2ccccc2)c2ccccc2)CC1 | 0.28 °C | -3.78 °C | -0.38 °C | -0.31 °C | -0.82 °C | 0.07 °C | -2.65 °C | -2.32 °C | –
O=C(NNc1ccccn1)c1ccccn1 | 0.12 °C | -1.77 °C | -0.03 °C | -0.33 °C | -0.62 °C | 0.17 °C | -0.43 °C | 0.92 °C | –
CN1[C@@H]2CC[C@H]1C[C@@H](OC(c1ccc(F)cc1)c1ccc(F)cc1)C2 | 0.58 °C | -2.87 °C | 0.08 °C | -0.16 °C | -0.54 °C | 0.11 °C | -2.6 °C | -0.2 °C | –
CCO/N=C1\c2ccccc2-c2nc(C#N)c(C#N)nc21 | 0.39 °C and 0.29 °C | -1.18 °C and -1.1 °C | 0.59 °C and 0.08 °C | -1.52 °C and -1.06 °C | 0.4 °C and -0.71 °C | -0.11 °C and -0.98 °C | -2.42 °C and -1.91 °C | 0.92 °C and 0.33 °C | –
N#Cc1nc2c(nc1C#N)-c1ccccc1C2=NOCc1ccccc1 | 0.19 °C | 1.2 °C | 3.11 °C | -0.93 °C | 0.13 °C | -0.23 °C | -1.52 °C | 1.99 °C | –
CN(Cc1cccc(-c2ccncc2)c1)C(=O)Oc1ccc(-c2ccc(C(N)=O)cc2)cc1 | 0.52 °C | 0.54 °C | 0.45 °C | -0.05 °C | 0.86 °C | 0.04 °C | -1.82 °C | 0.18 °C | –
CC(C)=C[C@H]1C[C@H](C)[C@]2(CC[C@]3(C)C[C@H]4[C@H](C(=O)C[C@@]4(C)O)/C(C=O)=C\C[C@H]32)O1 | -0.34 °C | -1.06 °C | -0.29 °C | -0.36 °C | -0.53 °C | -0.16 °C | -1.12 °C | -1.12 °C | –
COc1ccc(C(CN(C)C)C2(O)CCCCC2)cc1 (stereo unspecified) | 0.51 °C | -2.55 °C | -0.01 °C | -0.1 °C | -0.27 °C | 0.12 °C | -1.68 °C | -0.25 °C | –
CN(C)NC(=O)CCC(=O)O | 0.19 °C | -2.43 °C | -0.11 °C | -0.1 °C | -0.76 °C | 0.1 °C | -2.27 °C | -0.24 °C | –
O=C(NCCCCc1ccccc1)n1c(=O)oc2cc(-c3ccc(F)cc3)ccc21 | 0.52 °C | -2.75 °C | 0.86 °C | -0.19 °C | 0.3 °C | 0.07 °C | -1.29 °C | 0.81 °C | –
COC(=O)C[C@@H]1N=C(c2ccc(Cl)cc2)c2c(sc(C)c2C)-n2c(C)nnc21 | -0.09 °C | 12.3 °C | -0.41 °C | 0.16 °C | -0.01 °C | -0.21 °C | -1.3 °C | -0.91 °C | –
CCCCCn1c(C)c(C(=O)c2cccc3ccccc23)c2ccccc21 | 0.2 °C | -0.88 °C | 0.76 °C | 0.04 °C | -0.36 °C | 0.95 °C | -2.46 °C | 0.22 °C | –
O=C(O)C1=CCCN(CCOC(c2ccc(C(F)(F)F)cc2)c2ccc(C(F)(F)F)cc2)C1 | 0.71 °C | -3.83 °C | -0.13 °C | -0.26 °C | -0.54 °C | 0.12 °C | -2.7 °C | 0.08 °C | –
CS(=O)(=O)Nc1ccc(-c2coc3cc(OCc4cccc(C(=O)O)c4)ccc3c2=O)cc1 | -0.03 °C | 0.08 °C | 0.07 °C | -0.49 °C | -0.46 °C | 0.64 °C | -0.26 °C | 0.89 °C | –
CC(C)n1nc(-c2cc3cc(O)ccc3[nH]2)c2c(N)ncnc21 | – | – | – | – | – | – | – | – | 2 °C
